# An excerpt weighted towards active compounds, which were near 2.8% of everything screened.
# Giardia kill: kills Giardia lamblia. 340,000 tested, 0.15% active. activity change, % at 7.66 µM, hits read low. Giardia lamblia trophozoite viability. AID 540267; in the data active = activity change below about -80%; inconclusive = between about -30% and that limit;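 also: parasites exposed to compound for two days anaerobically before the ATP read; % is scaled to controls: 0 for no effect and ±100 for the full control effect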
#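 Giardia trophozoites, 100 cells per well, were exposed to compounds for 48 hrs at 37 deg C under anaerobic conditions; viability was then read as ATP content by bioluminescence after 15-30 min at room temperature.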
# DRD3 agonist: activates the human D3 dopamine receptor | AID 652048 | max activation, % | 410,000 tested, 0.58% active | D3R DiscoveRx beta-arrestin cells, luminescence, 90 min; in the data active = max activation above about 30%; also: 0% is about no effect
#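 Agonist mode: compounds and dopamine controls were applied to plated cells for 90 min at 37 degrees C after an overnight attachment at 1500 cells/well. Luminescent read-out followed 30 - 60 minutes at room temperature with DiscoveRx detection reagent.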
# DRD3 antagonist: D3 dopamine receptor (human) antagonism; max response, negative = inhibition, %; D3R cells, DiscoveRx beta-arrestin luminescence, antagonist mode; hits give low values; 360,000 tested, 2.5% active; in the data active = max response below about -50%; inconclusive = no clear call, values can overlap the other calls; also: % is scaled to controls: 0 for no effect and ±100 for the full control effect
#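 Cells expressing the human receptor were seeded at 1500 cells/well, incubated overnight at 37 degrees C in 5% CO2, then exposed to library compounds with dopamine controls for 90 minutes at 37 degrees C before luminescent detection.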
# B2AR arrestin: recruits beta-arrestin to the human beta2-adrenergic receptor; P07550; beta-arrestin recruitment to beta2AR, cell-based reporter; Potency, µM (series often up to 46.1 µM), without a hit: top-dose activation, actives largely listed as activators; 330,000 tested, 0.02% active; AID 492947; active = well fitted activation curve with a large enough effect; inconclusive = small, poorly fitted or top-dose-only effect;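 also: potency is read from the fitted curve at half-maximal effect; 0% = DMSO controls and full agonism = EC100 isoproterenol or metaproterenol; nearly all actives have a fitted effect of over 65% in size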
# Target sequence (P07550 whole entry, looked up): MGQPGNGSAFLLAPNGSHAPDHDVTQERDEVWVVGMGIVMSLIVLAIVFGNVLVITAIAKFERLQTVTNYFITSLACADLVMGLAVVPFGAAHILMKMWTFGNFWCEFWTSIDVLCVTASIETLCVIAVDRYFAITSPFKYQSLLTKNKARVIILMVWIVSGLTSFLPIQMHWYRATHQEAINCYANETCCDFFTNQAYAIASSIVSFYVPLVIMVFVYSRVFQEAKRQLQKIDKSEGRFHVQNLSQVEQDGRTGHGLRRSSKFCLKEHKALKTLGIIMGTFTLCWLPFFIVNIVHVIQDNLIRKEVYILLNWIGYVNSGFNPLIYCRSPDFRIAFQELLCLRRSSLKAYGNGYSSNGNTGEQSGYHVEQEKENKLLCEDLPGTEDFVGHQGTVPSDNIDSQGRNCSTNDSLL
# Numbers without * were called inactive; ? = inconclusive; nt = no result given.
SMILES,Giardia kill,DRD3 agonist,DRD3 antagonist,B2AR arrestin
O=C1CCC[C@H]2c3[nH]c4ccccc4c3CCN12,-6,-22,-51*,nt
COc1ccccc1N1CCN(c2ncnc3c2cnn3-c2cccc(Cl)c2)CC1,nt,14,nt,nt
Cc1cccc2c(C(=O)O)cc(-c3cccnc3)nc12,-14,-3,12,0%
COc1cccc(CNC(=O)c2[nH]c3cc(C)ccc3c2Sc2ccccc2)c1,nt,4,nt,nt
NC(=O)c1cccc(Nc2nc(C(N)COCc3ccccc3)cs2)n1 (stereo unspecified),nt,-2,-65*,nt
COc1ccc(S(=O)(=O)N2CCCCC2)cc1NC(=O)c1ccc([N+](=O)[O-])o1,-95*,-6,-1,0%
CN=c1scc(-c2ccccc2F)n1/N=C/c1ccc(O)c(O)c1O,-103*,107*,11,0%
O=C(CSc1nc(O)c(C(c2ccccc2)c2ccccc2)c(=O)[nH]1)N1CCOCC1,?,-18,-62*,0%
C[C@H](CO)N1C[C@H](C)[C@@H](CN(C)S(=O)(=O)c2cn(C)cn2)Oc2ccc(NC(=O)Nc3ccccc3)cc2C1=O,-7,0,5,0%
O=C(NCc1noc2ccccc12)N1CCN(c2ccccc2)CC1,nt,-4,nt,nt
COc1ccc2nc(SCC(=O)N3CCN(c4ccc(F)cc4)CC3)c(C#N)cc2c1,8,-7,-58*,0%
COCCCNCCCCOc1ccc(C)cc1[N+](=O)[O-],-2,-34,-70*,-1%
Cc1cccc(OCC(O)CN2CCc3ccccc3C2)c1 (stereo unspecified),-24,-1,-104*,0%
CCCCS/C(N)=N/N=C/c1cc(C)ccc1O,?,-11,-55*,?
CCOc1cc(C2C(C(=O)c3ccc(C)o3)=C(O)C(=O)N2CCc2ccccc2)ccc1O (stereo unspecified),-23,0,-56*,0%
CCOC(=O)CSc1nc2sc3c(c2c(=O)n1-c1ccc(OC)cc1)CC(C(C)C)OC3 (stereo unspecified),nt,-11,nt,nt
Cc1cnc2c(c1SCC(=O)NCc1ccc(F)cc1)c(=O)n(C)c(=O)n2C,nt,5,nt,nt
CCCCc1c(O)c2ccccc2n(CCCC)c1=O,2,0,25,-1%
Cc1cccc(C(=O)Nc2ccc(C(=O)/C=C/c3cccnc3)cc2)c1,15,-12,-81*,-4%
O=C(Nc1nc2ccccc2[nH]1)c1ccc(F)cc1,?,-24,-13,0%
Cc1ccc(-c2nc3cccnc3o2)cc1NC(=O)COc1ccc(C(C)(C)C)cc1,2,79*,103,0%
CC1(C)C/C(=N\NC(=S)Nc2ccccc2F)c2cc(O)ccc2O1,9,-8,-53*,?
CC(=O)N1CCOc2cc(S(=O)(=O)NCc3ccc(C)cc3)c(Cl)cc21,nt,24,nt,nt
O=S(=O)(c1cccs1)N1CCCc2cccc(O)c21,1,-3,-73*,0%
CC(C)C[C@@H]1NC(=O)[C@H](C(C)C)NC(=O)c2cc([N+](=O)[O-])cc(I)c2OCC[C@@H](C(N)=O)NC1=O,5,-20,-53*,-2%
SMILES,Giardia kill,DRD3 agonist,DRD3 antagonist,B2AR arrestin
CC(C)N(c1ccccc1)c1ccc(NC(=S)NCCN(C)C)cc1,-4,-13,-73*,0%
CC1(C)S[C@@H]2[C@H](NC(=O)COc3ccccc3)C(=O)N2C1C(=O)OCC1CCCCC1 (stereo partly specified),-2,-9,-13,nt
COc1ccc(-c2oc3ncnc(NCCCN4CCOCC4)c3c2-c2ccc(OC)cc2)cc1,5,-5,-94*,0%
CCO[C@@H]1OC(C(=O)N2CCOCC2)=C[C@H](c2ccccc2)[C@H]1CCCO,-2,-1,-65*,0%
CCOC(=O)/C=C/[C@H]1Cc2ccccc2CO1,-11,-11,1,0%
COc1ccc(C(CCN2CCOCC2)c2c(OC)cc(OC)c3c(-c4ccccc4)cc(=O)oc23)cc1 (stereo unspecified),-28,-44,9,-1%
CCc1ccc(CN(Cc2ccco2)c2cnc(S(C)(=O)=O)nc2C(=O)Nc2ccc(C)c(Cl)c2)cc1,nt,0,nt,nt
CC1CCCc2sc3nc(N4CCN(CCO)CC4)n4ncnc4c3c21 (stereo unspecified),-2,-6,-56*,0%
Cc1c(Cl)cccc1NC(=S)NC1CCN(Cc2ccccc2)CC1,15,-13,-72*,-1%
O=C(c1cc(S(=O)(=O)N2CCOCC2)ccc1F)N(CCc1ccccc1)Cc1ccccc1,0,96*,-92*,0%
Cc1ccc(C)c(N2CCN(C(=O)c3ccc4nc(-c5ccco5)c(-c5ccco5)nc4c3)CC2)c1,15,34*,37,0%
CCCN1C(=O)C2(c3ccccc31)c1c(oc3ccc(F)cc3c1=O)C(=O)N2CCCOC(C)C (stereo unspecified),nt,-15,nt,nt
